# Experimental data published in PubChem BioAssay (NCI).
# “And” between values parts separate entries of the source, which are not always exact repeats. Equal values may be shown once. About 83,000 compounds went through this panel and 20% of them were active in at least one assay; those are over-represented in the sample as a whole.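 A percent growth of 40 corresponds to 60% growth inhibition; 0 means no net growth; -100 means all cells died. Active threshold: below 10.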 Unmarked numbers belong to inactive results. The source made the active and inactive calls.
# Tests used:
# Experiment in all cases: NCI-60 one-dose screen, 48 h (100 = growth as untreated, 0 = no growth, -100 = all killed)
# Conditions in all cases: 10 µM unless noted
# [1] = system: HCT-15 colon
# [2] = system: HT29 colon
# [3] = system: SNB-75 CNS
# [4] = system: SNB-19 CNS
# [5] = system: U251 CNS
# [6] = system: PC-3 prostate
# [7] = system: SK-MEL-5 melanoma
# [8] = system: UACC-62 melanoma
# [9] = system: LOX IMVI melanoma
# [10] = system: SK-MEL-28 melanoma
SMILES,growth [1],growth [2],growth [3],growth [4] [%],growth [5],growth [6],growth [7],growth [8],growth [9],growth [10]
CC(=O)Nc1c(I)c(NC(C)=O)c(I)c(C(=O)O)c1I,98.5% and 131%,108% and 118%,82% and 124%,107,102% and 106%,88.2% and 101%,103% and 105%,105% and 119%,95.8% and 111%,115% and 108%
O=c1oc2c(Br)cc(Br)cc2cc1-c1cc(-c2ccc(-c3cc(-c4cc5cc(Br)cc(Br)c5oc4=O)nc(-c4cc5cc(Br)cc(Br)c5oc4=O)c3)cc2)cc(-c2cc3cc(Br)cc(Br)c3oc2=O)n1,111%,90.8%,105%,101,107%,97.5%,108%,102%,99.5%,112%
Cc1nc2sc(C(=O)Nc3cccc(Cl)c3C)c(N)c2cc1C(O)c1ccccc1 (stereo not given),12.3%,11.8%,59.3%,34.7,9.59% (active),19.6%,-37.5% (active),21.4%,20.5%,53.9%
CCOC(=O)c1c(-c2ccc(C)cc2)c(C#N)c(=O)n(-c2cccc(C(F)(F)F)c2)c1N,101%,111%,76.3%,88.8,102%,110%,101%,99%,96.9%,102%
CCCCn1c(C(=O)c2c[nH]c3ccccc23)n[nH]c1=S,99%,99.8%,81.2%,100,100%,93.8%,99.9%,81.7%,96.4%,117%
NC(=O)c1c(NC(=O)/C=C/c2cccs2)sc2c1CCC(=O)C2,13.1%,15.8%,56.5%,64.5,22.2%,13.4%,24.4%,16.9%,18.4%,41.8%
